Compound activity: PubChem BioAssay, National Center for Advancing Translational Sciences (NCATS)
Rows were chosen to be rich in hits. Some 2.3% of all compounds tested hit in one or more screens of this group.
Akt phos inh – Akt phosphorylation inhibition. Neuro2A IGF-stimulated pAkt S473 HTRF, 20 min; stronger effect = lower value. activity change, % for hits at 50 µM. 360,000 compounds, 0.32% hits. AID 651550; in the data active = activity change below about -80%; inconclusive = mostly about -51% to -80%
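Neuro2A cells (4,500/well, DMEM with 0.5% FBS) were treated with compound at a single 50 µM final concentration, stimulated with 6 nM IGF for 20 min at 37 °C, and lysed. Phospho-Akt Ser473 was read by HTRF as 665/615 ratio ×10^4.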
aSyn rescue – rescues yeast growth from alpha-synuclein toxicity | 370,000 compounds, 0.14% hits | Yeast expressing alpha-synuclein, growth rescue, BacTiter-Glo, 24 h | Potency, µM (series often up to 46.1 µM), usual class: activators; also: nearly all actives have a fitted effect of over 65% in size
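Screening used galactose-induced yeast with toxic alpha-synuclein levels, exposed to compound for 24 hr at 30 deg C. Cell growth, read with BacTiter-Glo luminescence, gave the measured signal.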
FUS yeast rescue – suppressors of FUS proteinopathy in yeast | S. cerevisiae FUS-expressing, growth rescue, OD600, 24 h | Potency, µM (top dose mostly 76.6 µM), usual class: activators | 390,000 compounds, 0.24% hits | AID 1347120; also: nearly all actives have a fitted effect of over 55% in size
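Compound concentration series was pinned onto galactose-induced FUS-expressing yeast seeded at OD 0.005. Plates sat 24hr at 30C; absorbance at 600 nm gave growth. DMSO served as background control.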
TDP-43 yeast inh – TDP-43 toxicity inhibition in yeast; TDP-43 expressing yeast growth rescue, BacTiter-Glo, 24 h; Potency, µM (series often up to 46.1 µM), usual class: activators; 410,000 compounds, 1.8% hits; also: nearly all actives have a fitted effect of over 50% in size
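Luminescence from BacTiter-Glo reports growth of TDP-43-expressing yeast after 24 hr at 30 deg C with compound. Cells were raffinose-pregrown to mid-log, then seeded in galactose medium at OD600=0.02.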
Abeta yeast res – restores growth of yeast expressing A-beta42 peptide; 410,000 compounds, 0.063% hits; AID 1347071; Potency, µM (titrated, usually from 46.1 µM), hits mostly activators; yeast expressing A-beta42, growth rescue, OD600, 48 h; response scale: 0% DMSO, 100% iron-clioquinol control; also: nearly all actives have a fitted effect of over 55% in size
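Yeast A-beta toxicity model in growth medium with pinned compounds, 48 h at 30 C; growth read as absorbance at 600 nm. Normalized to FeCl3/clioquinol equimolar mix (positive) and DMSO (negative).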
Large screens that a line does not name were inactive. Unless noted, calls follow the shape of the dose curve; as a rule, active = well fitted curve in the direction sought with a large enough effect; inconclusive = small, poorly fitted or top-dose-only effect, or another doubt; inactive = no such curve, though single readings can be large; an effect the other way counts as inactive or inconclusive.

COc1cc(/C=C(\C#N)c2nc3ccccc3c(=O)[nH]2)cc(OC)c1OC	none (no result: Akt phos inh)
CCCCc1nn2c(=O)cc(COC(=O)CNC(=O)c3ccccc3C)nc2s1	none (no result: Akt phos inh, aSyn rescue)
O=C(COC(=O)c1ccccc1Br)Nc1ccc(F)cc1	TDP-43 yeast inh inconclusive
Cc1cccc(OCC(=O)Nc2ccc3nc(C)sc3c2)c1	TDP-43 yeast inh 2.51µM
CCOc1ccccc1NC(=O)CN1C(=O)COc2ccc(S(=O)(=O)N3CCCCCC3)cc21	none (no result: Akt phos inh, aSyn rescue)
Cc1cccc(Nc2ncnc3onc(-c4ccc(F)cc4)c23)c1C	FUS yeast rescue inconclusive, TDP-43 yeast inh 14µM
COc1cccc(CNc2nc3cc(-c4cccc(OC)c4)sc3c(=O)n2C)c1	none
c1ccc(-c2ccc(CNc3nc(-c4ccccn4)nnc3-c3ccccc3)cc2)cc1	FUS yeast rescue 20µM (no result: Akt phos inh, aSyn rescue, TDP-43 yeast inh, Abeta yeast res)
O=C(NCc1ccccc1)N1CCC(n2cnc3cc(F)ccc32)CC1	Akt phos inh -112%
O=C(NCc1cccc(Cl)c1)c1cnccn1	Akt phos inh -86%
O=C(O)C1C2CCC(CC2)C1C(=O)N1CCN(Cc2ccc(F)cc2)CC1 (configuration not stated)	TDP-43 yeast inh 20µM
CC1=C(C(=O)N(C(C)C)C(C)C)CC(CC(=O)NC2CC2)C(=O)N1Cc1ccc(C(C)(C)C)cc1 (configuration not stated)	none
Cc1ccc(C(=O)Nc2nc3n(n2)C(c2ccc(F)cc2)C=C(c2ccccc2)N3)cc1 (configuration not stated)	FUS yeast rescue inconclusive (no result: Akt phos inh, aSyn rescue)
O=C(O)c1cc2ccccc2c2c1C(=O)c1ccccc1-2	aSyn rescue 2.8µM, Abeta yeast res inconclusive
COC(=O)c1ccccc1NC(=S)NC(=O)c1ccc(C)cc1	TDP-43 yeast inh 20µM (no result: FUS yeast rescue)
COc1ccc(-n2c(COc3cccc4ccccc34)nnc2SCC#N)cc1	none
O=C(NCC1CCCO1)c1cccc2c1C(=O)c1ccc(N3CCC(Cc4ccccc4)CC3)cc1S2(=O)=O (configuration not stated)	FUS yeast rescue 10µM
CCCCC(=O)NNC(=S)NC(=O)c1cccc([N+](=O)[O-])c1	aSyn rescue inconclusive, TDP-43 yeast inh 14µM
COC(=O)[C@]12C[C@H](CC(=O)N3CCOCC3)C(=O)N(Cc3cccc4ccccc34)C1=C[C@H](C(C)(C)C)O[C@@H]2C	FUS yeast rescue 22µM (no result: Akt phos inh, aSyn rescue, TDP-43 yeast inh, Abeta yeast res)
CCN(C(=O)c1cc(S(=O)(=O)N2CCc3ccccc32)cn1C)c1cccc(C)c1	FUS yeast rescue inconclusive (no result: Akt phos inh, aSyn rescue)
Cc1ccc2onc(CC(=O)N3CCN(c4cc(Cl)ccc4C)CC3)c2c1	TDP-43 yeast inh inconclusive (no result: Akt phos inh, aSyn rescue)
COc1ccc(NC(=O)c2c(NCc3ccc(C)o3)sc3c2CCC(C)C3)c(OC)c1 (configuration not stated)	FUS yeast rescue inconclusive (no result: Akt phos inh, aSyn rescue)
Cc1nc(-c2ccccn2)nc(SCC(=O)N2CCOCC2)c1Cl	none
CC(=O)c1sc2nc(C)c3c(c2c1N)CCCC3	aSyn rescue 17.8µM, TDP-43 yeast inh 12.6µM
Cc1nc(N)sc1-c1csc(Nc2ccc(Cl)cn2)n1	FUS yeast rescue inconclusive
COc1ccc(C(=O)Nc2cccc(-c3cn4ccsc4n3)c2)c(OC)c1	FUS yeast rescue inconclusive, TDP-43 yeast inh 5µM (no result: Akt phos inh, aSyn rescue)
CCN(CC)CCN(CC)c1ccc(/C=C/c2ccnc3ccccc23)cc1	none (no result: Akt phos inh, FUS yeast rescue, TDP-43 yeast inh, Abeta yeast res)
